Data taken from ChEMBL document CHEMBL3988442, “University of Dundee, Small-Polar-MMV Screening Library” (2021).
The campaign covered roughly 48,000 compounds. About 13,000 (27%) showed an effect of 50% or more. The list shows a part of the results.

What follows are compounds tested on Wolbachia pipientis (assay: Anti-Wolbachia Cell-Based Screen). Conditions: 5 µM.
Type: functional
Design: scale not given: in the data most compounds retested in dose-response had high values

| Structure (SMILES) | Percent Effect [%] |
| --- | --- |
| COCCN1CCN(Cc2nnc(-c3occc3C)o2)CC1 | 0.1537 |
| O=C(c1ccc2c(c1)CCC2)N1CCCCC1C1OCCO1 (centres undefined) | -21.29 |
| CC(Cc1ccsc1)NC(=O)c1cc(N2CCNC2=O)ccc1F (centres undefined) | -0.338 |
| CCC1CCCN(S(=O)(=O)c2cnn(C)c2)C1 (centres undefined) | 12.29 |
| Cc1cc(O)nc(C2CCN(C(=O)CO)CC2)n1 | 98.46 |
| CCN(CCc1nc2cc(C)ccc2[nH]1)C(=O)[C@@H](N)CCSC | 1.745 |
| CC(C)c1nnc2n1CC(CNc1cnc3ccccc3n1)CC2 (centres undefined) | -3.73 |
| CC(C)c1nc(C2CCCN2CCCc2nc3ccccc3o2)no1 (centres undefined) | 6.375 |
| CC(C)Nc1nc2c(s1)C(=O)CN(C(=O)NCc1ccccc1)C2 | 95.64 |
| CCOC(C)C(=O)N(C)C1CCN(c2ccc(OC)cc2)CC1 (centres undefined) | -2.729 |
| CN1CCOC[C@H]1c1nc(-c2ccncc2)c[nH]1 | -4.576 |
| NC(=O)c1cn[nH]c1C1CCCN1C(=O)c1ccccn1 (centres undefined) | 92.76 |
| COc1ccc(CN2CCCC2)cc1Oc1ccc(NC(C)=O)cc1 | -0.1715 |
| CC(C)Cc1noc(CNc2cc3c(cc2Cl)OCCCO3)n1 | 11.73 |
| O=C(CCn1ccc2ccccc21)N1CCC(Nc2cccnn2)CC1 | -13.71 |
| O=C(c1n[nH]c2c1CCN(Cc1nccs1)C2)N1CCOCC1 | 14.04 |
| CC(C)[C@H](Nc1cc(-c2ccncc2)nc2ccnn12)C(N)=O | -7.86 |
| Fc1cccc(-c2c[nH]c([C@@H]3COCCN3C3CCOCC3)n2)c1 | 5.513 |
| CN(CC(=O)NCC(F)(F)F)C(=O)c1ccc(C(=O)OC(C)(C)C)cc1 | 91.82 |
| CCc1nc(CC)n(CC(=O)N(C)Cc2ccc(F)cc2)n1 | -4.811 |
| Cc1nn(C)c2ncc(NC(=O)N(C)Cc3cnn(C)c3)cc12 | 3.959 |
| Nc1cc(-c2cccc3ccnn23)ccn1 | -7.377 |
| c1ccc(-c2nccc(CNC3CCc4ncnn4C3)n2)cc1 (centres undefined) | 120.1 |
| Cc1noc(C)c1CN1CCN(Cc2nc(C3CC3)no2)CC1 | -14.96 |
| O=C1N(Cc2ccccc2)C[C@H]2CN(Cc3ccccc3Cl)CCN12 | -1.651 |
| Cc1ccc(S(C)(=O)=O)cc1C(=O)N(C)Cc1ccco1 | 9.899 |
| CC(C)NC(=O)[C@@]12CCO[C@@H]1CCN(Cc1ccco1)C2.O=C(O)C(F)(F)F | 113.3 |
| COc1ccc2c(c1)C(C(=O)N(C)CCCc1cnn(C)c1)CC(=O)N2 (centres undefined) | -51.57 |
| CCn1c(N)nc2cc(C(=O)NCc3ccccc3Cl)cnc21 | -4.176 |
